Screening results deposited in PubChem by several laboratories.
Most compounds without a hit are left out; they make up all but 2.6% or so of the library.
LGR2 inh: inhibitors of bursicon-induced LGR2 CRE-luciferase signal, primary screen, cell-based, HEK293, CRE-luciferase reporter, bursicon stimulation; AID 720647, 2013; bursicon-stimulated, 4 h; inhibition, % at 9.99 µM; 380,000 compounds, 0.35% hits;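 active = drop in luminescence signal, shown as inhibition above about 50% in the replicate tests, limit read from the data, passing the limit was not always enough; inconclusive = probably only some replicates passing the limit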;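 also: agonist challenge used bursicon conditioned medium at about half maximal strength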
CF NFkB inh: inhibitors of PAF-induced NF-kB signaling, primary screen, cell-based, GFP fluorescence, uHTS; KKLEB NF-kB-GFP reporter, GFP fluorescence overnight; inhibition, % at 5 µM; 360,000 compounds, 0.86% hits;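 active = at least 50% inhibition at 5 µM, scaled per plate between neutral and stimulator controls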;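 also: PAF is a Pseudomonas aeruginosa culture filtrate used as stimulus; plate controls were PAF-stimulated DMSO wells for no effect and unstimulated DMSO wells for full effect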
KKLEB cytotox: cytotoxicity in KKLEB CF airway cells, primary screen, cytotoxicity control for CF NF-kB inhibitor project, cell-based, uHTS, fluorescence assay plates; KKLEB CF airway cells viability, ATPlite luminescence, overnight; stronger effect = lower value; cells stimulated with P. aeruginosa culture filtrate; activity change (cytotoxicity), % at 5 µM; 360,000 compounds, 0.36% hits; AID 602141, 2011;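 active = corrected activity change at or below -50% at 5 µM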
TWEAK-Fn14 inh: inhibitors of TWEAK-Fn14 signaling, primary screen, luciferase reporter cells, uHTS; TWEAK-stimulated Fn14 reporter cells, luciferase luminescence, 8 h; inhibition, % at 10 µM; 360,000 compounds, 2% hits; AID 1159606, 2016; in the data active = inhibition above about 50%
TROY signal inh: inhibitors of TROY-driven NF-kB signaling, primary screen, Q293 LMP1-TROYcd cells, NF-kB luciferase, uHTS | Q293 LMP1-TROYcd NF-kB luciferase reporter, 4 h | inhibition, % at 10 µM | 360,000 compounds, 0.98% hits;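 active = compounds whose plate-normalised and pattern-corrected inhibition of the luciferase reporter signal at the single screening dose is 50% or more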
EWS-Fli inh: EWS/Fli-driven NR0B1 reporter inhibitors, primary screen, A673 cells, NR0B1 luciferase, luminescence, MLPCN library | viability-normalised | AID 651661, 2012 | 350,000 compounds, 0.67% hits | inhibition, % at 12.6 µM;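 active = mean inhibition of at least 50% after viability correction, with every replicate also passing that limit; inconclusive = mean reaches 50% but only one of two replicates passes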;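 also: firefly luciferase signal divided by Alamar Blue viability fluorescence both relative to DMSO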
Starred values were filed as active, the others as inactive; ? = inconclusive; . = no result given.

SMILES	LGR2 inh	CF NFkB inh	KKLEB cytotox	TWEAK-Fn14 inh	TROY signal inh	EWS-Fli inh
NCC[C@@H]1CC[C@@H](NC(=O)C2CCCC2)[C@@H](CO)O1	6	.	.	.	.	1
O=C(CCCn1c(=S)[nH]c2cc3c(cc2c1=O)OCO3)N1CCN(c2ccc(Cl)cc2)CC1	.	20	-1	17	58*	.
Cc1nn(-c2ccc3ccccc3c2)c(=O)c2ccccc12	-1	16	-14	-11	-113	-45
COc1ccc(NC(=O)CSc2ccc3ccccc3c2)cc1S(=O)(=O)N1CCCCC1	15	-5	-5	59*	19	-24
c1ccc(CNc2nc(NCc3ccccc3)c3ccccc3n2)cc1	.	-28	-19	10	78*	.
CC(=O)OCC(=O)C1(O)CCC2C3CC(C)C4=CC(=O)C=CC4(C)C3(F)C(O)CC21C (stereo not given)	4	80*	19	-11	24	3
CN(C)c1ccc(Nc2nc(N)c3ccccc3n2)cc1	89*	-19	-62*	95*	67*	77*
CCOC(=O)c1ccc(Nc2ncnc3ccc(C)cc23)cc1	15	31	-3	20	12	.
COc1cc(N(C)C)ccc1C=c1c2ccccc2n2c1cc(-c1ccccc1)[n+]2C	79*	-64	-26	88*	58*	36
COc1cccc2sc3ccc(C#CC4(O)CCCCC4)cc3c(=O)c12	-50	-35	-14	35	77*	-167
COc1cc(OC)cc(C(=O)Nc2nnc(NC(=S)Nc3ccccc3)s2)c1	.	65*	15	-4	-34	.
COc1cccc(CN(C(=O)Cc2c[nH]c3ccccc23)C(C(=O)NC2CCCCC2)c2cccs2)c1 (stereo not given)	.	-11	4	53*	13	.
CCCNC(=O)Nc1nc2ccccc2s1	-77	21	-2	-2	-34	-55
COc1ccc(-n2c(=S)[nH]c3cc(C(=O)Nc4cccc(C)c4)ccc3c2=O)cc1	16	5	7	-14	12	-6
C[C@@H]1CCCCO[C@@H](CN(C)Cc2ccccc2)[C@@H](C)CN([C@@H](C)CO)C(=O)c2cc(NC(=O)c3ccncc3)ccc2O1	4	.	.	.	.	.
CCCNC(=O)Nc1ccc2c(c1)C(=O)N(C)C[C@@H](OC)[C@@H](C)CN(C(=O)C1CC1)[C@H](C)CO2	-3	.	.	.	.	-3
C[C@H]1CN([C@@H](C)CO)C(=O)c2cccc(N(C)C)c2O[C@@H]1CN(C)Cc1ccc(C(=O)Nc2ccccc2N)cc1	-12	.	.	.	.	13
O=C1C=C(Nc2ccccc2)c2ccccc2C1=O	48	72*	-25	-2	-1	2
O=C(CSc1ccc(C(F)(F)F)cn1)Nc1ccccc1	2	8	-9	-19	-34	-3
CCCC#Cc1ccc([C@@H]2[C@H](CO)N3C(=O)CN(C(=O)Cc4cccnc4)C[C@@H]23)cc1	7	.	.	.	.	-5
CCCn1c(C)cc(C(=O)CSc2nc3ccccc3c(=O)n2Cc2ccco2)c1C	.	15	-3	59*	48	-135
COc1ccc(-c2[nH]ncc2CNC(C)c2cn(C)nc2C)c(F)c1 (stereo not given)	30	11	-7	65*	-16	12
C[C@H]1CN([C@@H](C)CO)S(=O)(=O)c2ccc(C#CCN(C)C)cc2O[C@@H]1CN(C)C(=O)CC1CC1	0	.	.	.	.	0
CCN(CC)CCNc1ccc(CO)c2oc3cc(Cl)ccc3c(=O)c12	.	-109	-14	-86	-43	-3
CC1CCCN(S(=O)(=O)c2ccc(C(=O)Nc3ccccc3-c3nc4ccccc4[nH]3)cc2)C1 (stereo not given)	2	68*	-55*	8	3	.
SMILES	LGR2 inh	CF NFkB inh	KKLEB cytotox	TWEAK-Fn14 inh	TROY signal inh	EWS-Fli inh
COc1ccc(NC(=O)N2C3CCCC2CC(NC(=O)C2CC2)C3)cc1 (stereo not given)	1	-25	7	77*	-2	5
COc1cccc(-c2ccc([C@H]3[C@@H](C#N)N(C(=O)c4ccccn4)[C@@H]3CO)cc2)c1	-7	.	.	.	.	-52
CCCN1CCC(=O)N([C@H](CSc2ccc(C)cc2)CC(C)C)CC1	-63	-6	-2	41	61*	-125
O=C(C[C@H]1CC[C@H](NC(=O)C2CCOCC2)[C@@H](CO)O1)NCC1CCCCC1	0	.	.	.	.	1
C[C@H](O)C#Cc1ccc2c(c1)O[C@H](CN(C)C(=O)C1CCC1)[C@@H](C)CN([C@H](C)CO)S2(=O)=O	-5	.	.	.	.	-3
Cc1ccc(NC(=O)c2ccc(Nc3c([N+](=O)[O-])cc([N+](=O)[O-])cc3[N+](=O)[O-])cc2)cc1	85*	-85	23	94*	66*	38
CCc1nn(C(C)C(=O)N2CCN(c3ccc(OC)cc3)CC2)c(=O)c2cc3occc3n12 (stereo not given)	13	20	23	20	5	55*
CC(C)CC#Cc1ccc2c(c1)O[C@@H](CN(C)C(=O)C1CCC1)[C@H](C)CN([C@@H](C)CO)S2(=O)=O	1	.	.	.	.	30
O=C(c1cc(-c2ccc(O)cc2)on1)N1CCCCCC1	-64	-14	5	-6	-51	-109
CN(C)Cc1c(-c2ccc(Cl)cc2)nc2ccccn12	.	-8	-6	-27	-40	-128
CC(=O)c1ccc(NS(=O)(=O)Cc2ccc(Cl)cc2)cc1	.	1	-6	37	63*	.
CC1(C(=O)NCc2ccccc2)Cc2c(-c3ccc(C(N)=O)cc3)ccnc2O1 (stereo not given)	-12	10	-10	8	-1	54*
COc1ccc(N=c2oc3ccc(OC)cc3cc2-c2nc3ccccc3[nH]2)cc1	.	-11	-24	49	12	.
Cc1c(C(=O)OCC(C)C)[nH]c2c1C(=O)CC(c1cccs1)C2 (stereo not given)	.	37	-24	-2	6	.
CCC(=O)Nc1sc(Cc2ccc3c(c2)OCO3)c(C)c1C(N)=O	-10	11	-6	19	27	3
O=C(N/N=C/c1c(O)ccc2ccccc12)c1cccc(C(F)(F)F)c1	22	50	-52*	41	42	.
C/C=C/c1ccc([C@H]2[C@@H](CO)N3C(=O)CN(Cc4ccc(C(=O)OC)cc4)C[C@H]23)cc1	5	.	.	.	.	3
COc1ccc2[nH]c(C(=O)N3CCC(CO)(Cc4cccc(C(F)(F)F)c4)CC3)c(C)c2c1	3	0	-4	22	53*	6
C[C@@H]1CN([C@@H](C)CO)C(=O)c2cc(NC(=O)c3ccncc3)ccc2O[C@H]1CN(C)Cc1ccc2c(c1)OCO2	25	.	.	.	.	1
